Assay results reported in PubChem BioAssay (NCI).
The panel holds about 83,000 compounds, 20% with a hit somewhere; the sample as a whole holds those more often.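 The test compound was applied at a single concentration to cells in 96-well plates for 48 hours, and percent growth was recorded.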 Values without a mark were called inactive. Activity calls are given as the source filed them. Rule for the calls: active = growth percent below 10; inactive = the rest.

What follows are compounds tested on SN12C renal (assay: NCI-60 one-dose screen, 48 h (100 = growth as untreated, 0 = no growth, -100 = all killed)). Conditions: 10 µM.
With `O=C(O)c1ccccc1NCc1ccco1` the growth was 99.8%. In the case of `C/C(=C\c1cc(Cl)ccc1OCC(=O)O)[N+](=O)[O-]`, the growth is reported as 122%. Compound `CSC[C@H](NC(=O)COc1cccc2cnccc12)C(=O)NC(Cc1ccccc1)C(O)C(=O)N1CSC[C@H]1C(=O)NC(C)(C)C` (some centres undefined) has a growth of 102%. For `COC1=CC(=O)c2nc(Cl)ccc2C1=O`, the growth was -69.5% (active). `CCOC(=O)CCCC(=O)OCC` showed a growth of 114%. `N#Cc1ccc(NC(=O)Nc2cccc(C#N)c2)cc1` showed a growth of 94%. With `Cc1cc2nc(CC(=O)c3cccc([N+](=O)[O-])c3)c(=O)[nH]c2cc1C` the growth was 86.5%. Compound `COc1cc(C(=O)N/N=C/c2cccc([N+](=O)[O-])c2)cc(OC)c1OC` has a growth of 93.8%. `CN(C)C(C)(C)CC(C)(C)C` gave a growth of 98.3%. Compound `O=c1cc(-c2ccccc2)[nH]c2c1CCCC2` has a growth of 44.6%. With `CC1(c2ccccc2)NC(=O)NC1=O` (centres undefined) the growth was 96.9%. `CCCNC(=O)c1ccc(S(N)(=O)=O)cc1` was tested, and the growth was 107%. `COC(=O)c1[nH]c(=O)c(C#N)c(C(=O)OC)c1C(=O)c1ccccc1` was tested, and the growth was 95%. `O=C(O)[C@@H]1[C@H]2C[C@H]3c4[nH]c5ccccc5c4CCN3C[C@@H]2CC[C@@H]1O` gave a growth of 107%. `CCCCOC(OCCCC)c1ccccc1` gave a growth of 101%. `CC1(O)OC(COc2ccc(Cl)cc2)COC1O` (centres undefined) showed a growth of 101%. `CNc1nc(NC)c2cn[nH]c2n1` gave a growth of 100%. For `CC(C)=NNc1ccc([N+](=O)[O-])cc1[N+](=O)[O-]`, the growth was 84.4%. With `CC(=O)CC(=O)N(C)C` the growth was 97%. `Nc1ccc(N=Nc2ccc(S(=O)(=O)O)cc2)c2ccccc12` was tested, and the growth was 104%. Compound `COc1cc(OC)c2ccc(=O)oc2c1` has a growth of 97%. `c1ccc(Sc2ccccc2)cc1` was tested, and the growth was 105%. With `Cc1ccc(/C=C2\SC(=S)N(c3ccc(F)cc3)C2=O)o1` the growth was 87%. In the case of `COc1ccc2c(NCCCCCCCCNc3c4ccccc4nc4cc(OC)ccc34)c3ccccc3nc2c1`, the growth is reported as -92.7% (active). In the case of `O=C(NCCNC(=O)c1ccc(Cl)cc1Cl)c1ccc(Cl)cc1Cl`, the growth is reported as 87.1%. Compound `CC1C(=O)c2ccccc2CC1C(=O)O` (centres undefined) has a growth of 112%. In the case of `Cc1nc2ccccc2c2nnc(SCC(=O)N(Cc3ccccc3)c3ccccc3)n12`, the growth is reported as 100%. With `CCCCC(O)c1ccccc1` (centres undefined) the growth was 109%. `O=S(=O)(O)c1ccc(O)c2ccccc12` gave a growth of 103%. Work on `O=C1Cc2ccccc2C(=O)O1` yielded a growth of 101%. Work on `Nc1nc(OCc2ccccc2)c2[nH]cnc2n1` yielded a growth of 105%. Work on `Cc1c(C(=O)O)c(=O)n(-c2ccccc2)n1C` yielded a growth of 105%. `COc1cc(/C=C/C(=O)c2ccccc2)cc(OC)c1OC` showed a growth of 53.3%. With `O=[N+]([O-])c1ccc(-c2noc(-c3cccs3)n2)cc1` the growth was 83.5%. `CC(=O)OCC1OC(OC2=C(CC=C(C)C)C(=O)c3ccccc3C2=O)C(OC(C)=O)C(OC(C)=O)C1OC(C)=O` (centres undefined) was tested, and the growth was 52%. `CCCCC/C=N/Nc1nc(C)cc(=O)[nH]1` was tested, and the growth was 97.4%. With `[O-][N+](=Nc1cccc(Cl)c1)c1cccc(Cl)c1` the growth was 93%. For `COc1ccc(-c2cc3c(nn2)-c2ccccc2C3=O)cc1`, the growth was 72.7%.

What follows are compounds tested on UO-31 renal in the same assay as above. Conditions: 10 µM.
Work on `CSC[C@H](NC(=O)COc1cccc2cnccc12)C(=O)NC(Cc1ccccc1)C(O)C(=O)N1CSC[C@H]1C(=O)NC(C)(C)C` (some centres undefined) yielded a growth of 94.4%. With `COC1=CC(=O)c2nc(Cl)ccc2C1=O` the growth was 23.5%. With `CCOC(=O)CCCC(=O)OCC` the growth was 89.7%. In the case of `N#Cc1ccc(NC(=O)Nc2cccc(C#N)c2)cc1`, the growth is reported as 75.6%. Compound `CC(C)=C(NC(=O)c1ccccc1)C(=O)O` has a growth of 101%. `COc1cc(C(=O)N/N=C/c2cccc([N+](=O)[O-])c2)cc(OC)c1OC` gave a growth of 73.7%. Work on `CN(C)C(C)(C)CC(C)(C)C` yielded a growth of 76.7%. `CC1(c2ccccc2)NC(=O)NC1=O` (centres undefined) gave a growth of 82.5%. For `CCCNC(=O)c1ccc(S(N)(=O)=O)cc1`, the growth was 107%. In the case of `O=C(O)[C@@H]1[C@H]2C[C@H]3c4[nH]c5ccccc5c4CCN3C[C@@H]2CC[C@@H]1O`, the growth is reported as 82.8%. `CCCCOC(OCCCC)c1ccccc1` showed a growth of 98.4%. `CNc1nc(NC)c2cn[nH]c2n1` was tested, and the growth was 78.6%. For `CC(C)=NNc1ccc([N+](=O)[O-])cc1[N+](=O)[O-]`, the growth was 61.3%. With `Nc1ccc(N=Nc2ccc(S(=O)(=O)O)cc2)c2ccccc12` the growth was 65.2%. `COc1cc(OC)c2ccc(=O)oc2c1` was tested, and the growth was 94.9%. `c1ccc(Sc2ccccc2)cc1` gave a growth of 87%. In the case of `COc1ccc2c(NCCCCCCCCNc3c4ccccc4nc4cc(OC)ccc34)c3ccccc3nc2c1`, the growth is reported as -76.2% (active). `O=C(NCCNC(=O)c1ccc(Cl)cc1Cl)c1ccc(Cl)cc1Cl` was tested, and the growth was 90.9%. `CC1C(=O)c2ccccc2CC1C(=O)O` (centres undefined) was tested, and the growth was 100%. In the case of `O=S(=O)(O)c1ccc(O)c2ccccc12`, the growth is reported as 77.7%. With `Nc1nc(OCc2ccccc2)c2[nH]cnc2n1` the growth was 96.9%. `Cc1c(C(=O)O)c(=O)n(-c2ccccc2)n1C` was tested, and the growth was 89.6%. `COc1cc(/C=C/C(=O)c2ccccc2)cc(OC)c1OC` showed a growth of 49.7%. `CC(=O)OCC1OC(OC2=C(CC=C(C)C)C(=O)c3ccccc3C2=O)C(OC(C)=O)C(OC(C)=O)C1OC(C)=O` (centres undefined) showed a growth of 38.6%. `CCCCC/C=N/Nc1nc(C)cc(=O)[nH]1` showed a growth of 92.1%. `[O-][N+](=Nc1cccc(Cl)c1)c1cccc(Cl)c1` showed a growth of 72.8%.
